What all share (assay): NCI-60 one-dose screen, 48 h (100 = growth as untreated, 0 = no growth, -100 = all killed)
Common to all, as to conditions: 10 µM unless noted

Experiment [1] concerns HCT-15 colon.
The subject of experiment [2] is HT29 colon.
Experiment [3] relates to SNB-75 CNS.
For experiment [4], the system named is SNB-19 CNS.
In experiment [5] the test system is U251 CNS.
In experiment [6] the test system is PC-3 prostate.
Experiment [7] concerns SK-MEL-5 melanoma.
In experiment [8] the test system is UACC-62 melanoma.
The subject of experiment [9] is LOX IMVI melanoma.
Experiment [10] relates to SK-MEL-28 melanoma.
The subject of experiment [11] is SK-MEL-2 melanoma.
In experiment [12] the test system is EKVX NSCLC.
Experiment [13] concerns SN12C renal.
Experiment [14] relates to UO-31 renal.
Experiment [15] has as its system TK-10 renal.
The subject of experiment [16] is ACHN renal.
The subject of experiment [17] is CAKI-1 renal.
Experiment [18] relates to A498 renal.
For experiment [19], the system named is CCRF-CEM leukemia.
For experiment [20], the system named is MOLT-4 leukemia.

SMILES strings stand for the structures. About 83,000 compounds went through this panel and 20% of them were active in at least one assay; those are over-represented in the sample as a whole.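 Negative percent growth values reflect cell death: -40 means 40% of the cells present at the start died, and -100 means all died.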 A number with no mark means an inactive call. The source made the active and inactive calls. How the source made its calls: active means growth percent below 10; inactive means the rest.

As for `Cc1cc2nc(C(Cl)Cl)nc(-c3ccccc3)n2n1`, the growth in [1] is 41.2%; in [2] it was 12.6%; in experiment [3] it was -4.36% (active); in experiment [4], 62.7%; in [5], 36%; in experiment [6], 65.1%. The growth in [7] is 94.4%; in [8], 88.9%; in experiment [9] it was 75.1%; in experiment [10], 85.1%; in experiment [11], 110%; in experiment [12] it was 61%. Further, the growth is 85.6% in experiment [13]; 75.1% in [14]; 59.2% in [15]; 11.6% in experiment [16]; 35% in experiment [17]; 20.8% in [18]. For the same compound, the growth in experiment [19] was 79.1%; in experiment [20], 53.1%.

In the case of `CCCN1C2CCC1/C(=C\c1ccc(OC)cc1)C(=O)/C2=C/c1ccc(OC)cc1`, the growth is 71.1% in experiment [1]; 58% in [2]; 84.9% in experiment [3]; 86.7% in experiment [4]; 70.3% in [5]; 64% in experiment [6]. Besides, the growth was 64.1% in [7]; 49.7% in experiment [8]; 74.8% in [9]; 82.7% in experiment [10]; 72.5% in experiment [11]; 77.6% in [12]. In addition, the growth in experiment [13] was 75%; in [14], 56.3%; in experiment [15], 85.9%; in [16], 81.6%; in experiment [17], 74.4%; in experiment [18], 80%. The figures for the growth in [19] and in experiment [20] were 67.4% and 55%, respectively.

With `O=C1c2ccccc2C(=O)c2cc(Cn3c[n+](Cc4ccc5ccccc5c4)c4ccccc43)ccc21`, the growth in experiment [1] is 89.8%; in experiment [2] it was 51.5%; in [3], 42.3%; in [4] it was 45%; in experiment [5] it was 57.1%; in [6], 27.7%. In addition, the growth in [7] was 34.1%; in experiment [8], 4.86% (active); in experiment [9] it was 52%; in experiment [10] it was 45.4%; in experiment [11], 51.2%; in experiment [12], 73.9%. Also, the growth in experiment [13] was 47.8%; in experiment [14], 72.8%; in experiment [15], 67.8%; in [16], 92.4%; in [17], 40.5%; in [18], 77.8%. The growth in [19] was 22.1%; in experiment [20] it was 28.1%.

For `CN1CCN(Cc2ccc(NC(=O)c3cncc(C#Cc4cnc(N)c5ccc(C#N)cc45)c3)cc2C(F)(F)F)CC1`, the growth is -82.4% (active) in experiment [1]; -32.4% (active) in [2]; -20% (active) in [3]; 25.8% in [4]; 3.03% (active) in experiment [5]; 27.4% in experiment [6]. The growth is -93.2% (active) in experiment [7]; -51.8% (active) in [8]; -95.8% (active) in [9]; -81% (active) in experiment [10]; -62% (active) in [11]; 43.4% in experiment [12]. The growth in [13] is -81.1% (active); in experiment [14], -78.4% (active); in experiment [15] it was -2.47% (active); in experiment [16] it was -92.5% (active); in experiment [17], -51.5% (active); in experiment [18], -29.8% (active). Further, the growth was 3.96% (active) in experiment [19] and 2.26% (active) in experiment [20].

As to `O=c1n(C2OC(CO)C(O)C2O)ccc2nccn12` (stereo not given), the growth was 105% in experiment [1]; 108% in [2]; 95.5% in experiment [3]; 114% in experiment [4]; 99% in [5]; 104% in experiment [6]. For the same compound, the growth was 114% in [7]; 111% in experiment [8]; 111% in experiment [9]; 113% in experiment [10]; 126% in [11]; 108% in experiment [12]. The growth in experiment [13] is 107%; in [14] it was 99.8%; in experiment [15] it was 122%; in experiment [16], 104%; in experiment [17], 102%; in experiment [18], 95.8%. The growth is 99.5% in [19] and 97.9% in [20].

With `O=C1NC(=O)C(=Cc2cc(-c3ccc(Cl)cc3)n(-c3ccccc3)n2)C(=O)N1`, the growth was 89.4% in experiment [1]; 112% in [2]; 92.4% in experiment [3]; 87.3% in [4]; 96.7% in experiment [5]; 100% in [6]. Further, the growth was 96.6% in experiment [7]; 90.5% in [8]; 104% in [9]; 98.5% in experiment [10]; 106% in experiment [11]; 91.6% in experiment [12]. Further, the growth was 92.5% in experiment [13]; 86.6% in experiment [14]; 88.3% in experiment [15]; 95.2% in experiment [16]; 92.8% in experiment [17]; 93.5% in experiment [18]. In addition, the values for the growth in [19] and in experiment [20] were 92.7% and 92.4%, respectively.

`Cc1ccc2c(n1)C[C@H](C(C)(C)O)CC[C@H]2C`: the growth in experiment [1] was 99.4%; in [2], 107%; in experiment [3] it was 91.8%; in experiment [4], 91.8%; in experiment [5] it was 94.4%; in experiment [6], 104%. In addition, the growth was 98.9% in experiment [7]; 94.4% in experiment [8]; 101% in experiment [9]; 106% in experiment [10]; 99.9% in experiment [11]; 92.4% in experiment [12]. The growth is 98.4% in experiment [13]; 90.6% in [14]; 97.5% in [15]; 102% in experiment [16]; 92.8% in [17]; 98.1% in experiment [18]. Also, the growth is 106% in [19] and 103% in experiment [20].

The values above are taken from PubChem BioAssay (NCI).
